# Publication PMC11006913
# Changes are numbered by the printed parent chain.
# Assays:
# Test in all cases: PBM; 200 nM protein, PBS
# Conditions in all cases: dsDNA, one strand shown
# SHOX [1] = target: SHOX (Homo sapiens, UniProt O15266 103-189)
# PAX4 [2] = target: T1, PAX4 (Homo sapiens, UniProt O43316 9-242, R200K)
# T1 sequence: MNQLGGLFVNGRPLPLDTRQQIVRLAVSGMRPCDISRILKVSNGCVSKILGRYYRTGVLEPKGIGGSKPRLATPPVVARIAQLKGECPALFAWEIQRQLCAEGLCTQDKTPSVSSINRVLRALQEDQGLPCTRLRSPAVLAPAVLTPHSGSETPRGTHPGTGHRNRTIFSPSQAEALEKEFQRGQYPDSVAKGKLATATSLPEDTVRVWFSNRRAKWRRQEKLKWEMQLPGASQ
# PAX4 [3] = target: T2, PAX4 (Homo sapiens, UniProt O43316 9-242)
# T2 sequence: T1 sequence with K192R
# MSX2 [4] = target: MSX2 (Homo sapiens, UniProt P35548 130-214, R199I)
# PAX4 [5] = target: T3, PAX4 (Homo sapiens, UniProt O43316 9-242, R200Q)
# T3 sequence: T1 sequence with K192Q
# SHOX [6] = target: SHOX (Homo sapiens, UniProt O15266 103-189, R173C)
# PAX4 [7] = target: T4, PAX4 (Homo sapiens, UniProt O43316 9-242, F177V)
# T4 sequence: T1 sequence with F169V, K192R
# MSX2 [8] = target: MSX2 (Homo sapiens, UniProt P35548 130-214)
# PAX4 [9] = target: T5, PAX4 (Homo sapiens, UniProt O43316 9-242, F177Y)
# T5 sequence: T1 sequence with F169Y, K192R
# MSX2 [10] = target: MSX2 (Homo sapiens, UniProt P35548 130-214, F161Y)
# PAX4 [11] = target: T6, PAX4 (Homo sapiens, UniProt O43316 9-242, R227W)
# T6 sequence: T1 sequence with K192R, R219W
# PRRX1 [12] = target: PRRX1 (Homo sapiens, UniProt P54821 80-166, F113S)
# PITX2 = PITX2 (Homo sapiens, UniProt Q99697 72-157)
# PRRX1 [13] = target: PRRX1 (Homo sapiens, UniProt P54821 80-166)
# ALX4 [14] = target: ALX4 (Homo sapiens, UniProt Q9H161 200-286)
# ALX4 [15] = target: ALX4 (Homo sapiens, UniProt Q9H161 200-286, Q225E)
# ALX1 [16] = target: ALX1 (Homo sapiens, UniProt Q15699 118-204, L144V)
# ALX1 [17] = target: ALX1 (Homo sapiens, UniProt Q15699 118-204, L144R)
# ALX1 [18] = target: ALX1 (Homo sapiens, UniProt Q15699 118-204)
# HOXB6 [19] = target: HOXB6 (Homo sapiens, UniProt P17509 132-218, K202E)
# ALX3 [20] = target: ALX3 (Homo sapiens, UniProt O95076 139-225, N203Q)
# ALX3 [21] = target: ALX3 (Homo sapiens, UniProt O95076 139-225)
# ALX3 [22] = target: ALX3 (Homo sapiens, UniProt O95076 139-225, L168Q)
# ALX3 [23] = target: ALX3 (Homo sapiens, UniProt O95076 139-225, L168V)
# ALX3 [24] = target: ALX3 (Homo sapiens, UniProt O95076 139-225, N203S)
# HOXB6 [25] = target: HOXB6 (Homo sapiens, UniProt P17509 132-218)
# HOXB6 (Homo sapiens, UniProt P17509 132-218), sequence (P17509 132-218): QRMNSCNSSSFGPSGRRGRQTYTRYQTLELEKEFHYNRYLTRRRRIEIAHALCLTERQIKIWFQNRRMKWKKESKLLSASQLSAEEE
# SHOX (Homo sapiens, UniProt O15266 103-189, R173C), sequence (O15266 103-189 R173C): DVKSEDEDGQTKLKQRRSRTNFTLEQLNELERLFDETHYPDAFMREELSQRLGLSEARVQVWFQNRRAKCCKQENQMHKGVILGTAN
# SHOX (Homo sapiens, UniProt O15266 103-189), sequence (O15266 103-189): as the sequence (O15266 103-189 R173C) above, with C71R counted along it
# PRRX1 (Homo sapiens, UniProt P54821 80-166), sequence (P54821 80-166): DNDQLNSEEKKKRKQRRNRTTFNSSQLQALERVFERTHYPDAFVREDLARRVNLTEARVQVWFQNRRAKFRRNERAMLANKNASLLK
# PRRX1 (Homo sapiens, UniProt P54821 80-166, F113S), sequence (P54821 80-166 F113S): as the sequence (P54821 80-166) above, with F34S counted along it
# MSX2 (Homo sapiens, UniProt P35548 130-214, R199I), sequence (P35548 130-214 R199I): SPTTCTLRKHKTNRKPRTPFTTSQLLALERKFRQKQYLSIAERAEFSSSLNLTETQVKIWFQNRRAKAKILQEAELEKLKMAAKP
# MSX2 (Homo sapiens, UniProt P35548 130-214, F161Y), sequence (P35548 130-214 F161Y): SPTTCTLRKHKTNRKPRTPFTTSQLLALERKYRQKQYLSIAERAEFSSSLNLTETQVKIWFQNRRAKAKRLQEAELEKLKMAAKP
# MSX2 (Homo sapiens, UniProt P35548 130-214), sequence (P35548 130-214): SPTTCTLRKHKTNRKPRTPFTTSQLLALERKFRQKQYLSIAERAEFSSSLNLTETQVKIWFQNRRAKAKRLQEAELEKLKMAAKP
# ALX3 (Homo sapiens, UniProt O95076 139-225, L168Q), sequence (O95076 139-225 L168Q): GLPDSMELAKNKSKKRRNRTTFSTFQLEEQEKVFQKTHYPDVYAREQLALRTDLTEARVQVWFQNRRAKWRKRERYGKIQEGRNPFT
# ALX4 (Homo sapiens, UniProt Q9H161 200-286), sequence (Q9H161 200-286): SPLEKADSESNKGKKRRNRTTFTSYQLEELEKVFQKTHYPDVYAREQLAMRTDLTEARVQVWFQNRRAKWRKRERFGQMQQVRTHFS
# ALX1 (Homo sapiens, UniProt Q15699 118-204), sequence (Q15699 118-204): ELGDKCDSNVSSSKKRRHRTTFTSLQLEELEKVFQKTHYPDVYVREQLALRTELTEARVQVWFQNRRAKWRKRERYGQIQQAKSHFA
# ALX3 (Homo sapiens, UniProt O95076 139-225), sequence (O95076 139-225): as the sequence (O95076 139-225 L168Q) above, with Q30L counted along it
# ALX3 (Homo sapiens, UniProt O95076 139-225, L168V), sequence (O95076 139-225 L168V): as the sequence (O95076 139-225 L168Q) above, with Q30V counted along it
# ALX1 (Homo sapiens, UniProt Q15699 118-204, L144V), sequence (Q15699 118-204 L144V): as the sequence (Q15699 118-204) above, with L27V counted along it
# ALX1 (Homo sapiens, UniProt Q15699 118-204, L144R), sequence (Q15699 118-204 L144R): as the sequence (Q15699 118-204) above, with L27R counted along it
# HOXB6 (Homo sapiens, UniProt P17509 132-218, K202E), sequence (P17509 132-218 K202E): as the sequence (P17509 132-218) above, with K71E counted along it
# ALX3 (Homo sapiens, UniProt O95076 139-225, N203Q), sequence (O95076 139-225 N203Q): as the sequence (O95076 139-225 L168Q) above, with Q30L, N65Q counted along it
# ALX4 (Homo sapiens, UniProt Q9H161 200-286, Q225E), sequence (Q9H161 200-286 Q225E): as the sequence (Q9H161 200-286) above, with Q26E counted along it
# ALX3 (Homo sapiens, UniProt O95076 139-225, N203S), sequence (O95076 139-225 N203S): as the sequence (O95076 139-225 L168Q) above, with Q30L, N65S counted along it
sequence,measurement,setting,value
CGGGGGGC,binding signal,SHOX [1],"7.33 upbm affinity estimate (log intensity, higher = more binding, comparable within an allelic series)"
same,binding signal,PAX4 [2],"9.22 upbm affinity estimate (log intensity, higher = more binding, comparable within an allelic series)"
same,binding signal,PAX4 [3],"9.41 upbm affinity estimate (log intensity, higher = more binding, comparable within an allelic series)"
same,binding signal,MSX2 [4],"9.61 upbm affinity estimate (log intensity, higher = more binding, comparable within an allelic series)"
same,binding signal,PAX4 [5],"9.12 upbm affinity estimate (log intensity, higher = more binding, comparable within an allelic series)"
same,binding signal,SHOX [6],"7 upbm affinity estimate (log intensity, higher = more binding, comparable within an allelic series)"
same,binding signal,PAX4 [7],"8.99 upbm affinity estimate (log intensity, higher = more binding, comparable within an allelic series)"
same,binding signal,MSX2 [8],"9.76 upbm affinity estimate (log intensity, higher = more binding, comparable within an allelic series)"
same,binding signal,PAX4 [9],"9.11 upbm affinity estimate (log intensity, higher = more binding, comparable within an allelic series)"
same,binding signal,MSX2 [10],"9.77 upbm affinity estimate (log intensity, higher = more binding, comparable within an allelic series)"
same,binding signal,PAX4 [11],"9.12 upbm affinity estimate (log intensity, higher = more binding, comparable within an allelic series)"
ACCGGCTG,binding signal,SHOX [1],"7.1 upbm affinity estimate (log intensity, higher = more binding, comparable within an allelic series)"
same,binding signal,MSX2 [4],"9.47 upbm affinity estimate (log intensity, higher = more binding, comparable within an allelic series)"
same,binding signal,SHOX [6],"7.13 upbm affinity estimate (log intensity, higher = more binding, comparable within an allelic series)"
same,binding signal,MSX2 [8],"9.51 upbm affinity estimate (log intensity, higher = more binding, comparable within an allelic series)"
same,binding signal,MSX2 [10],"9.53 upbm affinity estimate (log intensity, higher = more binding, comparable within an allelic series)"
CCCGGCAC,binding signal,SHOX [1],"7.01 upbm affinity estimate (log intensity, higher = more binding, comparable within an allelic series)"
same,binding signal,PRRX1 [12],"9.16 upbm affinity estimate (log intensity, higher = more binding, comparable within an allelic series)"
same,binding signal,PITX2,"7.81 upbm affinity estimate (log intensity, higher = more binding, comparable within an allelic series)"
same,binding signal,SHOX [6],"7.19 upbm affinity estimate (log intensity, higher = more binding, comparable within an allelic series)"
same,binding signal,PRRX1 [13],"9.19 upbm affinity estimate (log intensity, higher = more binding, comparable within an allelic series)"
CGAACCGC,binding signal,SHOX [1],"7.29 upbm affinity estimate (log intensity, higher = more binding, comparable within an allelic series)"
same,binding signal,PRRX1 [12],"9.29 upbm affinity estimate (log intensity, higher = more binding, comparable within an allelic series)"
same,binding signal,SHOX [6],"7.2 upbm affinity estimate (log intensity, higher = more binding, comparable within an allelic series)"
same,binding signal,PRRX1 [13],"9.38 upbm affinity estimate (log intensity, higher = more binding, comparable within an allelic series)"
AGCTCCAG,binding signal,SHOX [1],"7.12 upbm affinity estimate (log intensity, higher = more binding, comparable within an allelic series)"
same,binding signal,ALX4 [14],"7.91 upbm affinity estimate (log intensity, higher = more binding, comparable within an allelic series)"
same,binding signal,ALX4 [15],"8.27 upbm affinity estimate (log intensity, higher = more binding, comparable within an allelic series)"
same,binding signal,ALX1 [16],"6.26 upbm affinity estimate (log intensity, higher = more binding, comparable within an allelic series)"
same,binding signal,SHOX [6],"7.22 upbm affinity estimate (log intensity, higher = more binding, comparable within an allelic series)"
same,binding signal,ALX1 [17],"6.27 upbm affinity estimate (log intensity, higher = more binding, comparable within an allelic series)"
same,binding signal,ALX1 [18],"6.1 upbm affinity estimate (log intensity, higher = more binding, comparable within an allelic series)"
CCAGCTCC,binding signal,SHOX [1],"7.19 upbm affinity estimate (log intensity, higher = more binding, comparable within an allelic series)"
same,binding signal,HOXB6 [19],"8.94 upbm affinity estimate (log intensity, higher = more binding, comparable within an allelic series)"
same,binding signal,ALX3 [20],"7.65 upbm affinity estimate (log intensity, higher = more binding, comparable within an allelic series)"
same,binding signal,SHOX [6],"7.18 upbm affinity estimate (log intensity, higher = more binding, comparable within an allelic series)"
same,binding signal,ALX3 [21],"7.54 upbm affinity estimate (log intensity, higher = more binding, comparable within an allelic series)"
same,binding signal,ALX3 [22],"7.75 upbm affinity estimate (log intensity, higher = more binding, comparable within an allelic series)"
same,binding signal,ALX3 [23],"7.76 upbm affinity estimate (log intensity, higher = more binding, comparable within an allelic series)"
same,binding signal,ALX3 [24],"7.69 upbm affinity estimate (log intensity, higher = more binding, comparable within an allelic series)"
same,binding signal,HOXB6 [25],"8.78 upbm affinity estimate (log intensity, higher = more binding, comparable within an allelic series)"
